Source: the supplement of paper PMC6135742
Structures can show the parent of a compound that is named as a salt. The full ranking holds about 2,600 compounds; the median of “total cell number (DAPI+ nuclei) relative to DMSO vehicle control” is about -1.4, and the lowest 2% start at about -23. This excerpt belongs to a sample that is enriched for the lowest values.

The molecules below were run on jimpy (Plp1 jimpy) mouse iPSC-derived oligodendrocyte progenitor cells (assay: total cell number (DAPI+ nuclei) relative to DMSO vehicle control (SDs above negative control mean); higher = more surviving cells). Conditions: 10 µM; 3 days.
Experimental: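 Primary phenotypic screen of >3,000 bioactive compounds (Selleck L1700 and Sigma LO1280 libraries) at a single dose of 10 µM. Compounds were added to jimpy (Plp1 mutant) mouse iPSC-derived OPCs at the start of thyroid hormone-induced oligodendrocyte differentiation, one well per compound in 384-well plates. After 3 days cells were stained for MBP, Sox10 and DAPI and imaged with an Operetta system. MBP+ oligodendrocyte number and total cell number were expressed as the number of SDs above the mean of the DMSO negative control on the same plate (n=16 control wells per plate). Hits were defined as >=4 SD for oligodendrocytes and >=2 SD for total cells.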
Molecule `CC[C@@]1(O)C(=O)OCc2c1cc1n(c2=O)Cc2cc3ccccc3nc2-1` [(S)-(+)-Camptothecin] has a total cell number of -9.49.
`CC[C@@]1(O)C(=O)OCc2c1cc1n(c2=O)Cc2cc3ccccc3nc2-1` [Camptothecin] was tested, and the total cell number was -22.6.
For `CC1C2Cc3ccc(O)cc3C1(C)CCN2CC1CC1` (single isomer, unassigned; (+)) [(+)-Cyclazocine], the total cell number was -1.89.
In the case of `CC(C)C1CNC(C(=O)O)C1CC(=O)O` (stereo unspecified) [Dihydrokainic acid], the total cell number is reported as -0.564.
`Cc1cc([C@@H]2CCCN2C)on1` [ABT-418 hydrochloride] was tested, and the total cell number was -4.48.
`Clc1ccc(N2CCN(Cc3c[nH]c4ncccc34)CC2)cc1` [L-745,870 hydrochloride] showed a total cell number of -5.68.
In the case of `COC[C@H]1OC(=O)c2coc3c2[C@@]1(C)C1=C(C3=O)C2CCC(=O)[C@@]2(C)C[C@H]1OC(C)=O` (stereo partly specified) [Wortmannin from Penicillium funiculosum], the total cell number is reported as -3.09.
Work on `CC[C@@H]1/C=C/C=C/C[C@H](C)[C@H](O)[C@](C)(O)C(=O)[C@H](C)[C@@H](O)[C@H](C)C(=O)[C@H](C)[C@@H](O)[C@H](C)/C=C/C(=O)O[C@H]2[C@@H](C)[C@@H](CC1)O[C@@]1(CC[C@@H](C)[C@@H](C[C@H](C)O)O1)[C@@H]2C` [Oligomycin A] yielded a total cell number of -27.5.
`NC(Cc1cc(O)c(O)cc1O)C(=O)O` (racemic) [6-Hydroxy-DL-DOPA] showed a total cell number of -2.36.
`O=c1ccc2[nH]cc(C3=CCNCC3)c2[nH]1` showed a total cell number of 0.673.
With `CC1=NN=C(c2ccc(N)cc2)c2cc3c(cc2C1)OCO3` the total cell number was -0.785.
`CO[C@H]1CC[C@@H](O[C@H]2C[C@H]([C@]3(C)CC[C@]4(C[C@H](O)[C@@H](C)[C@@H]([C@@H](C)/C=C(\C)C(=O)[C@H](C)C[C@H](C)C(=O)O)O4)O3)O[C@]3(O[C@@H]([C@H]4O[C@@](O)(CO)[C@H](C)C[C@@H]4C)C[C@@H]3C)[C@@H]2C)O[C@@H]1C` [Nanchangmycin] was tested, and the total cell number was -27.5.
In the case of `COc1cc(C(O)CN)ccc1O` (racemic) [(±)-Normetanephrine hydrochloride], the total cell number is reported as -1.67.
With `COc1cc2c(cc1OC)C1CC(=O)C(CC(C)C)CN1CC2` (stereo unspecified) [Tetrabenazine] the total cell number was -0.277.
`CC(N)C(O)c1ccc(O)c(O)c1` (single isomer, unassigned; (-)) [(-)-alpha-Methylnorepinephrine] showed a total cell number of -0.161.
With `CCCCC/C=C\C/C=C\C/C=C\C/C=C\CCCC(=O)NCc1ccc(O)c(OC)c1` [Arvanil] the total cell number was -8.09.
